Reference: paper PMC4552634, “A New Set of Chemical Starting Points with Plasmodium falciparum Transmission-Blocking Potential for Antimalarial Drug Discovery” (PLoS ONE, 2015)
The campaign covered roughly 13,000 compounds. About 3,200 (25%) showed an effect of 50% or more. The list shows a part of the results.

tested on: P. falciparum stage V gametocytes; set-up: BacTiter-Glo ATP luminescence viability of purified stage V gametocytes in 384-well plates, per cent inhibition versus DMSO; settings: 48 h, 5 µM; inhibitor

Compound	% Inhibition [%]
CC(C)(C)C(=O)N1CCN(c2ccc([N+](=O)[O-])c(NC3CC3)c2)CC1 [TCMDC-123687]	84.84
O=C(Nc1ccc(C(=O)OCC2CCCCC2)cc1)N[C@@H](Cc1ccc(O)cc1)C(=O)NC1CCN(Cc2ccc(O)cc2)C1 (some centres unmarked) [TCMDC-135357]	-23.12
COc1ccc2c(c1)CC(C)(C)NC2CCCCCCCCC1NC(C)(C)Cc2cc(OC)ccc21 (centres unmarked) [TCMDC-137935]	92.87
COc1cc2c(cc1S(=O)(=O)c1ccc(NC(=O)c3ccc4ccccc4c3)cc1)CCN(C)CC2 [TCMDC-133792]	8.081
Cn1nccc1C(=O)NCCNCc1ccc(-c2cccc(-c3nc4ccccc4[nH]3)c2)cc1.O=C(O)C(F)(F)F [TCMDC-132562]	-0.1444
Cc1cc(=O)c(-c2ccc(Oc3ccc(OC(F)(F)F)cc3)cc2)c(C)[nH]1 [TCMDC-137390]	34.7
CN(CCc1ccccn1)c1cccc2c1nc(-c1cccnc1)n2CCNCc1ccccc1 [TCMDC-133439]	-10.58
O=C(c1cncc(-c2ccccc2)c1)N(Cc1cncn1Cc1ccccc1F)CC1CC1 [TCMDC-132464]	14.15
CCOc1ccc2nc(C)cc(NN=Cc3cccc([N+](=O)[O-])c3)c2c1 [TCMDC-142049]	64.63
O=S1(=O)NC2(CCN(CCc3ccc(Cl)cc3)CC2)Nc2cc(F)cc(F)c21 [TCMDC-124990]	-19.76
CCN(CC)CCCC(C)Nc1ccnc2ccc(OC)cc12.Cl.O (centres unmarked) [TCMDC-123888]	15.61
CCCC(C)Nc1nc(C)cc(N[C@@H](Cc2ccccc2)C(=O)NCCOc2ccccc2)n1 (some centres unmarked) [TCMDC-134765]	-43.65
Cc1cc(N(C)C)nc(Nc2ccc(NC(=O)c3cccc(F)c3)cc2)n1 [TCMDC-124724]	10.45
Cc1cccc2nc(-c3ccc(-c4cccc(CNC(C)C)c4)s3)[nH]c12.O=C(O)C(F)(F)F [TCMDC-132743]	8.329
N=C(N)c1cc(Cl)cc(NC(=O)Nc2cc(Cl)cc(C(=N)N)c2)c1 [TCMDC-124110]	-2.183
O=C(N[C@H]1CCN(CCc2ccc(O[C@H]3CCNC3)c(Cl)c2)C1)c1ccc(Cl)c(Cl)c1 [TCMDC-141068]	47.4
O=C(/C=C/c1ccc(Cl)c(Cl)c1)NCC(CCCN1CCC(c2c[nH]c3ccccc23)CC1)c1ccccc1 (centres unmarked) [TCMDC-139506]	-7.536
Cc1cccc2[nH]c(-c3ccc(-c4ccc(CN5CCN(CCO)CC5)cc4)cc3)nc12 [TCMDC-133033]	4.83
C[C@H]1CN(Cc2cccc(-c3cc(CNC(=O)c4cccc(CN5CCN(C/C=C/c6ccccc6)CC5)c4)ccc3F)c2)CCN1 [TCMDC-136208]	114.8
O=C(Nc1cccc(-c2nn3ncccc3c2-c2ccnc(Nc3ccccc3)n2)c1)c1c(F)cccc1F [TCMDC-134631]	-2.939
CCc1cc2c(cc1OCCN(C)C)N(C(=O)Nc1ccc(-c3ccncc3)c(Cl)c1)CC2 [TCMDC-139214]	8.963
COc1ccccc1N(C)CCNc1cc(C)nc(Nc2ccccc2)n1 [TCMDC-133455]	-20.01

Compound	% Inhibition [%]
CN1CCN(CCCN(Cc2cccc(-c3ccc(CNC4CCCC4)cc3)c2)C(=O)CCC2CCCC2)CC1 [TCMDC-140750]	98.64
Cc1[nH]c(C)c(-c2ccc(-c3ccccc3Cl)nc2)c(=O)c1Cl [TCMDC-136303]	74.15
O=C(/C=C/c1c(Cl)cccc1Cl)NC1CCC(CN2CCC(c3c[nH]c4ccncc34)CC2)CC1 (centres unmarked) [TCMDC-140220]	108.5
COc1cccc(-c2nn(C)c3sc(C(=O)NCCN4CCN(c5ccccc5F)CC4)cc23)c1 [TCMDC-123585]	-24.43
Cc1[nH]c2ccccc2c1C(=O)C(C)Sc1nnc(-c2ccccc2Br)[nH]1 (stereo not drawn) [TCMDC-125114]	93.54
CC(Cc1ccc(CNC(=O)c2ccc(CC(C)NCCc3cccc(Cl)c3)cc2)cc1)NCCc1cccc(Cl)c1 (centres unmarked) [TCMDC-139659]	108.3
COc1cc2nc(C)nc(Nc3ccc(Oc4ccccc4)cc3)c2cc1OC [TCMDC-131940]	0.7535
COC(=O)C(=C(C)C)N1C(=O)[C@@H](NC(=O)OCc2ccccc2)[C@H]1SS[C@@H]1[C@H](NC(=O)OCc2ccccc2)C(=O)N1C(C(=O)OC)=C(C)C [TCMDC-132119]	84.32
Clc1cc(Nc2ccnc3ccc(Br)cc23)ccc1Oc1ccc2ccccc2c1Cl [TCMDC-124239]	37.87
CC(=NNC(=S)NC(c1ccccc1)c1ccccc1)c1ccccn1 [TCMDC-137894]	-31.88
CCCNCc1ccc(-c2ccc(CN(C(=O)c3nn(-c4ccccc4)nc3C)C3CC3)cc2)nc1 [TCMDC-141550]	42.93
CCCNC(=O)Nc1ccc(N(C)c2ccnc(NC3CC3)n2)cc1 [TCMDC-138764]	12.51
CCS(=O)(=O)c1ccc(-c2cnc3[nH]cc(-c4ccc(N)cc4)c3c2)cc1 [TCMDC-132582]	93.29
Cc1cc(CNC(c2ccccc2)C2CCC2)cc(C)c1O (centres unmarked) [TCMDC-134518]	-25.25
CCN(CCCN1CCCCC1)c1cc(C)nc(Nc2cccc(OC(F)(F)F)c2)n1 [TCMDC-132429]	-20.04
COc1cccc(OC)c1C(=O)Nc1cccc(-c2nn3ccccc3c2-c2ccnc(Nc3cccc(F)c3)n2)c1 [TCMDC-135847]	-55.46
COc1ccccc1CN1CCC(NC(=O)c2ccc(-c3ccc(N(C)C)cc3)s2)CC1 [TCMDC-134357]	85.69
CN1CCN(S(=O)(=O)c2ccc3nccc(Nc4ccc(Oc5ccccc5)cc4)c3c2)CC1 [TCMDC-138691]	-22.54
CCCCn1c(Sc2ccc(C#N)c([N+](=O)[O-])c2)nnc1-c1cc(OC)cc(OC)c1 [TCMDC-135578]	32.96
O=C(/C=C/c1ccc(Cl)c(Cl)c1)NCCCCCN1CCCN(C(=O)Nc2ccc([N+](=O)[O-])cc2)CC1 [TCMDC-135754]	-58.55
O=C(Cn1c(CCc2cccc(F)c2F)nc(=O)c2ccccc21)N(Cc1ccc(-c2ccc(C(F)(F)F)cc2)cc1)C1CCN(C2CCOCC2)CC1 [TCMDC-136502]	73.92
CC(=O)c1ccc(N2CCN(C(=O)Nc3ccc(Cl)cc3)CC2)cc1 [TCMDC-125821]	-3.219

Compound	% Inhibition [%]
COCCNCc1cccc(-c2ccccc2CN(C(=O)c2ccc3c(c2)OCO3)c2ccc(OC)cc2)c1 [TCMDC-140571]	88.17
COc1cccc(Cc2cnc3nc(N)nc(N)c3c2C)c1 [TCMDC-138060]	-3.76
Cc1noc(-c2cccs2)c1C(=O)NC(C)c1cccc2ccccc12 (centres unmarked) [TCMDC-124788]	-15.69
CCN(CC)CCCC(C)Nc1ccnc2ccc(-c3ccccc3)cc12 (centres unmarked) [TCMDC-123952]	41.59
COc1cc(Cc2cnc(NCCN3CCNCC3)nc2N)ccc1OCc1ccc(C(F)(F)F)cc1 [TCMDC-138704]	48.16
O=C(NCc1cccc(Cl)c1)c1ccc(CNC2CCN(Cc3ccccc3)CC2)cc1 [TCMDC-140785]	24.82
CN(C)c1ccc(C2(c3ccccc3)N=C(N)N(CCCc3ccccc3)C2=O)cc1 (centres unmarked) [TCMDC-136715]	-12.92
O=C(/C=C/c1ccc(O)cc1)NC1CCC(CN2CCC(c3c[nH]c4ccccc34)CC2)CC1 (stereo not drawn) [TCMDC-139719]	17.65
CC(C)C1C(=O)N(S(C)(=O)=O)C2CCN(C(=O)c3ccc(CN4CCCCC4)c([N+](=O)[O-])c3)C12 (stereo not drawn) [TCMDC-138195]	96.13
COc1ccc(C2=[N+]([O-])c3ccccc3C2=O)cc1 [TCMDC-123940]	-13.17
Cc1cccc(C)c1N1CCN(C2CCC(NC(=O)/C=C/c3ccccc3)CC2)CC1 (centres unmarked) [TCMDC-132881]	-29.57
O=C(c1cc(C(F)(F)F)cc(C(F)(F)F)c1)N1CCC(CCN2CCC3(CC2)C(=O)NCN3c2ccccc2)CC1Cc1ccc(Cl)c(Cl)c1 (centres unmarked) [TCMDC-141945]	-34.22
Cc1cc(N2CCC(NS(=O)(=O)c3cccc4cccnc34)CC2)nc(Nc2cccc(C#N)c2)n1 [TCMDC-134212]	-0.7992
CC(=O)Nc1cccc(C(=O)Nc2cccc(-c3ccc(-c4nc5cccc(C)c5[nH]4)s3)c2)c1 [TCMDC-132144]	10.52
O=C(NCc1ccc(Cl)cc1)c1ccc(CN2CCCN(Cc3cccc(O)c3)CC2)cc1 [TCMDC-136442]	2.881
CCCCCN1CCCC1CNS(=O)(=O)c1ccc(C(=O)Nc2cccc(C(F)(F)F)c2)cc1 (centres unmarked) [TCMDC-133688]	-7.266
Fc1cccc(COc2ccc(Nc3ncnc4sc(C#C[C@H]5CCCN5)cc34)cc2F)c1 [TCMDC-134429]	-0.575
CCc1ccc(CN2CCC(NC(=O)c3ccc(-c4ccc(N(C)C)cc4)s3)CC2)cc1 [TCMDC-134344]	-78.7
CCN(CC)CCON=Cc1cc(C)c2[nH]c3ccc(OCc4ccccc4)cc3c2c1C [TCMDC-132058]	-17.27
OC1CCCN(Cc2cccc(-c3ccc(-c4nc5ccc(C(F)(F)F)cc5[nH]4)cc3)c2)C1 (centres unmarked) [TCMDC-133814]	-59.43
NC1=Nc2ccc(Cl)cc2C1(O)c1ccccc1 (centres unmarked) [TCMDC-123492]	3.06
